Apoferritin bind: candidate novel general anesthetic via apoferritin binding. 350,000 tested, 0.074% active. P02791. apoferritin/1-aminoanthracene competitive binding, fluorescence. Potency, µM (titrated, usually from 77.5 µM), hits mostly inhibitors; note: nearly all actives have a fitted effect of over 20% in size
Target sequence (P02791 2-175 limits assumed): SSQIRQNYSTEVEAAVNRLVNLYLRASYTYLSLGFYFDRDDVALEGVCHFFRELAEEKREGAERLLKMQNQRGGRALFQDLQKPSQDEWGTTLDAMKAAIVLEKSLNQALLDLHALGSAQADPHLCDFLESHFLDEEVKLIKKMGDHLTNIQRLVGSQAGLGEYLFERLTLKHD
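10 uM apoferritin + 50% sat. 1-AMA, PBS; cpd 10 min RT; Ex380/Em535 endpoint; normalized to free probe vs complex; 4-param Hill fit; propofol titration as pos. ctrl.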
Glioma ERSR ind: induces the endoplasmic reticulum stress response in human glioma cells. Potency, µM, hits mostly activators. 420,000 tested, 0.02% active. U87-MG GRP78 promoter luciferase reporter, 16 h; note: series mostly up to about 76 µM; nearly all actives have a fitted effect of over 35% in size
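ERSR induction read as luciferase luminescence (Bright-Glo, 10 min at room temperature) in stably transfected human U87-MG glioma cells exposed to compounds for 16 h, using GRP78 as sensor.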
BCR signal inh: inhibitors of chronic active B-cell receptor signaling. Potency, µM (top dose mostly 46.1 µM), actives largely listed as inhibitors. ABC-DLBCL IkBa-CBG/CBR reporter, luminescence ratio, 4 h. 340,000 tested, 0.05% active; active = well fitted inhibition curve with a large enough effect in the signal ratio, with a control signal flat, not every such curve was filed as active; inconclusive = small, poorly fitted or top-dose-only effect, or effect the other way, or a change in a side signal; the % refers to the signal ratio
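Doxycycline induced both beetle luciferases in TMD8 lymphoma cells; IKK-driven degradation limits the IkappaBalpha-fused green signal, while red luminescence normalises for cell number and nonspecific effects. Compounds tested up to 46 uM, 4 hrs.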
ALOX12 inh: blocks human arachidonate 12S-lipoxygenase; 580,000 tested, 1.1% active; P18054; purified 12hLO, xylenol orange hydroperoxide absorbance; Potency, µM (highest dose often 108 µM), most hits filed as inhibitors
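Purified human 12hLO at 150 nM in 25 mM Hepes, 0.01% Triton X-100, pH 7.0, preincubated 15 min at room temperature with compound. Reaction started with 40 uM arachidonic acid, 30 min at room temperature. Hydroperoxide measured by Fe-xylenol orange, 573/405 nm absorbance ratio.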
Numbers stand for hits; 0 = inactive; ? = inconclusive; - = no result shown; ! = a repeat was not active; [ ] = remark or other dose. Rows were chosen to be rich in hits. Some 1.1% of all compounds tested hit in one or more screens of this group. Unless noted, calls come from the whole dose curve; as a rule, active = well fitted curve in the direction sought with a large enough effect; inconclusive = small, poorly fitted or top-dose-only effect, or another doubt; inactive = no such curve, though single readings can be large; an effect the other way counts as inactive or inconclusive.

SMILES	Apoferritin bind	Glioma ERSR ind	BCR signal inh	ALOX12 inh
Cc1ccc(NC(=O)c2cc(N3C(=O)CCC3=O)ccc2N2CCOCC2)cc1	0	0	0	0
CC1=C(C(=O)Nc2ccc(C)cc2C)C2(CCCCC2)OC1=O	-	-	-	0
COc1ccc(C2=Nc3ccccc3OC2)cc1	?	0	?	44.7µM
CCn1c(O)c(/C=C/C=C/C=Nc2ccccc2)sc1=S	0	0	0	?
O=C1c2ccccc2C(=O)N1/N=C/c1ccc(O)c(O)c1	0	0	?	22µM
CS(=O)(=O)c1ccc(NCCc2ccc(S(N)(=O)=O)cc2)c([N+](=O)[O-])c1	0	0	?	0
COc1cc(/C=C2\SC(c3ccc(C)cc3)=NC2=O)cc(OC)c1OC	0	0	?	-
CC(=O)Nc1ccc(-c2csc(NC3CC3)n2)c(F)c1	-	-	-	14µM
COc1cc(C2c3sc(=O)[nH]c3SC3C(=O)N(c4ccc(Br)cc4)C(=O)C32)ccc1O (configuration not stated)	0	0	?	40µM
O=C(O)c1cc(S(=O)(=O)N2CCN(S(=O)(=O)c3ccccc3)CC2)ccc1Cl	0	0	0	0
Nc1scc2c(C(=O)N/N=C/c3ccc(Cl)cc3)nn(-c3ccccc3)c(=O)c12	?	0	0	6.3µM
O=C(O)C(c1c[nH]c2cc(Cl)ccc12)N1CCN(C(c2ccccc2)c2ccccc2)CC1 (configuration not stated)	-	-	-	7.94µM
CC(C)(C)S(=O)N1Cc2cc(C(=O)N3CCOCC3)nc(-c3cccc(Br)c3)c2[C@H]1CCO (some centres not stated)	-	0	-	5µM
O=C(CCc1ccc(O)c(O)c1)N/N=C/c1ccc2c(c1)OCO2	0	22µM	?	0
CCCc1ccc(-c2c(C)sc(N)c2C#N)cc1	35µM	0	?	?
Clc1nssc1=Nc1ccc(Br)cc1	?	0	?	4µM
CC(=O)Oc1c(C)c(OC(C)=O)c2c(c1C(C)=O)OC1CC(=O)C(C(C)=O)=C(O)C21C (configuration not stated)	0	0	0	28µM
NS(=O)(=O)c1ccc(N/N=C/c2ccsc2)c([N+](=O)[O-])c1	-	-	-	0
Cc1ccc(NC(=O)CSc2ncc(S(=O)(=O)c3ccc(C(C)C)cc3)c(=O)[nH]2)cc1C	0	0	-	45µM
CCN(CC)CCNS(=O)(=O)c1ccc(OC)c(Br)c1	0	0	0	3.55µM
Nc1c(C(=O)N/N=C/c2ccc(Cl)cc2)cnn1-c1ccccc1	0	0	0	0
S=C(NCCc1ccc(Cl)cc1)Nc1ccc(Cl)cc1Cl	0	0	?	31.6µM
O=C(CCc1cc(Cl)no1)N(CCS(=O)(=O)N1CCOCC1)Cc1ccccn1	-	-	-	7.9µM
Cc1cc(C(=O)NNC(=S)NC(=O)c2ccccc2)cs1	-	-	-	28µM
Cc1cc2c(cc1C)N(C(=O)CCl)CCN2C(=O)CCl	-	0	-	8.9µM
SMILES	Apoferritin bind	Glioma ERSR ind	BCR signal inh	ALOX12 inh
O=C(c1cnccn1)N1CCC2(CC1)CN(C(c1ccccc1)c1ccccc1)C2	-	0	-	0
O=c1[nH]c2ccc(NCc3ccc(-c4ccc(Br)cc4)o3)cc2[nH]1	0	0	-	10µM
COc1cc(C(=O)Nc2ccc3sc(NC(C)=O)nc3c2)cc(OC)c1OC	-	-	-	0
O=C(O)Cn1ccc2cc(OCC3CCN(C(=O)C4CCCC4)CC3)cnc21	-	-	-	0
N#CC(C(=O)CCc1ccccc1)C(=O)Nc1ccccc1Cl (configuration not stated)	-	-	-	0
COc1ccc(-n2ccc(=O)c(C(=O)Nc3cc(OC)ccc3OC)n2)cc1	-	-	-	0
Cn1c(Cn2cccn2)nnc1C1CC(NC(=O)c2sccc2N)C1 (configuration not stated)	-	-	-	10µM!
N#Cc1cc([N+](=O)[O-])ccc1NC(=O)COC(=O)C12CC3CC(CC(C3)C1)C2	35µM	-	?	-
O=C1NC2(CCN(Cc3ccc(F)cc3)CC2)COc2ccccc21	-	-	-	0
O=C1OCC(CC2=C(O)C(=O)OC2)=C1O	-	0	-	0
Cc1ccc2c(c1)-c1ccccc1C2=Nc1cccc2ccccc12	-	-	-	0
COc1cccc(N2C(=O)CCC2(C)C(=O)NC2CCCC2)c1 (configuration not stated)	-	-	-	0
CCCCCCCCCCCC1=C(O)C(=O)C=C(O)C1=O	-	0	-	3.43µM!
CCCc1ccc(-c2c(C)sc(NC(=O)c3ccc(C)s3)c2C#N)cc1	-	-	-	0
Cc1cccc(NC(=S)NC(=O)c2ccc(Br)o2)c1C	0	0	?	?
CON(C)S(=O)(=O)c1cccc(C(=O)Nc2ccc(S(=O)(=O)NC3=NCCCCC3)cc2)c1	-	0	0	0
Cc1cc(=O)oc2c(CN3CCCC3)c(O)ccc12	0	0	0	0
COc1ccc(Cn2c(C(=O)O)c(CNCc3ccc(SC)cc3)c3ccc(OC)cc32)cc1	0	0	-	0
CC(S(=O)(=O)c1ccccc1)S(=O)(=O)c1ccccc1	-	0	-	0
Cc1cccc(-n2c(-c3csc(C(C)C)c3)n[nH]c2=S)c1	0	0	0	?
CCN(CC)Cc1ccc(CNC(=O)c2n[nH]c(=O)c3ccccc23)cc1	-	-	-	0
COC(=O)[C@@H]1Cc2ncn(C)c2CN1S(=O)(=O)c1ccc(OC)cc1	-	-	-	31.6µM
COc1cccc(C2CC(c3cccc(NS(C)(=O)=O)c3)=NN2C(=O)c2ccccc2)c1OC (configuration not stated)	0	0	0	0
C/C(Cc1ccccc1)=N\NC(=O)c1ccc(C)cc1	-	-	-	0
O=C1CC(Nc2ccc(N3CCOCC3)cc2)C(=O)N1c1ccccc1F (configuration not stated)	0	0	?	16µM
SMILES	Apoferritin bind	Glioma ERSR ind	BCR signal inh	ALOX12 inh
O=C(Cc1n[nH]c(=O)c2ccccc12)NC1CCCc2c1[nH]c1ccccc21 (configuration not stated)	-	-	-	45µM
COc1cccc(C(=O)CN2CCN(S(=O)(=O)c3ccc(Cl)cc3)CC2)c1	0	0	-	56µM
CCCCCC1=CCC/C1=N\NC(=O)c1ccco1	-	-	-	0
CC1(C)CC(=O)C2=C(C1)Nc1ccccc1S2	0	0	0	25µM
O=C(CN1C(=O)/C(=C\c2ccco2)SC1=S)Nc1ccc(O)cc1C(=O)O	0	0	0	25µM
O=C(NNC(=S)NC(=O)c1ccc(Br)cc1)c1ccc([N+](=O)[O-])cc1	0	0	?	45µM
OC(CN1CCOCC1)CN1CCOCC1	0	0	0	?
NC(=S)N/N=C/c1ccccc1	0	0	0	?
CCCc1c(-c2ccccc2)ncn1Cc1ccccc1OC	-	-	-	0
CCCCCCOc1ccc(C(=O)NCCCn2ccnc2)cc1	14µM	0	?	0
CC(=O)NC[C@@H]1C=C(C)[C@H](Cc2nc3ccc(F)cc3[nH]2)C[C@H]1C(C)C	-	-	-	0
CC(C)c1ccc(/C=C(/C#N)C(=O)Nc2cccc3ncccc23)cc1	-	-	-	15.8µM
CCOc1ccc(NC(=O)Cn2sc3nc(C)cc(C)c3c2=O)cc1	0	0	0	-
COc1ccc(-n2nc3n(c2=O)CCN(Cc2cccc4ccccc24)C3)cc1	-	-	-	0[6.33 µM]

Source: PubChem BioAssay (National Center for Advancing Translational Sciences (NCATS))
